Experimental data published in PubChem BioAssay (EPA / NIEHS).
Activity calls are given as the source filed them. How the source made its calls: active means hit-call score of the fitted dose curve at least 0.9, where 1 is the maximum; inactive means score below 0.9.

Molecular target: Nuclear respiratory factor 1 (Homo sapiens) (UniProt Q16656)
Sequence (Q16656 whole entry, looked up): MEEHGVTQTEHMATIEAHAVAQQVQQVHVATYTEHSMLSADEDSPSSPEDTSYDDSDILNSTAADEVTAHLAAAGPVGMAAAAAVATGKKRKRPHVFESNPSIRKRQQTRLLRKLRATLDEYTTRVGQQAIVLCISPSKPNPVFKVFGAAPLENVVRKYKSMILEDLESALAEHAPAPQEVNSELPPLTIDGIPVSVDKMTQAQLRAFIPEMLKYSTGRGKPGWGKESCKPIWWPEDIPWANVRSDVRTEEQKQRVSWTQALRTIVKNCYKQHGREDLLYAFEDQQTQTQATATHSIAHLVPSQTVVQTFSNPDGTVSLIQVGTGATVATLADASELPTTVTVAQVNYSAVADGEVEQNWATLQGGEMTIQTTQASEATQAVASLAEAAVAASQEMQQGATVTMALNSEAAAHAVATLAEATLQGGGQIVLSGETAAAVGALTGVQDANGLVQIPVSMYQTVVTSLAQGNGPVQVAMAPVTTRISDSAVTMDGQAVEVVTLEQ
Experiment: ATG_NRF1_CIS: Attagene CIS-FACTORIAL HepG2 Assay for human Nuclear Respiratory Factor 1 (NRF1) Orphan Gene (AID 2282987)
Details: HepG2 NRF1 cis-element reporter, Attagene multiplex; actives raise or lower the signal
Summary of the method: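 Reporter mRNA induction or loss in HepG2 cells after 24 h dosing; cis-regulated reporter constructs report endogenous transcription-factor activity. Quantified by RT-PCR/capillary electrophoresis fluorescence, DMSO-referenced.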
In the case of `O=[N+]([O-])c1ccc(CO)cc1`, the outcome is reported as “inactive”.
For `CCCCC(CC)COCC1CO1` (stereo unspecified), the outcome was “inactive”.
For `c1cc(C(c2ccc(OCC3CO3)cc2)C(c2ccc(OCC3CO3)cc2)c2ccc(OCC3CO3)cc2)ccc1OCC1CO1` (stereo unspecified), the outcome was “inactive”.
With `c1ccc2c(c1)ccc1ncccc12` the outcome was “inactive”.
With `CC1=Nc2ccc3ccccc3c2C1(C)C` the outcome was “inactive”.
In the case of `O=C1CCCC1`, the outcome is reported as “inactive”.
For `O=S(=O)(O)c1cc(S(=O)(=O)O)c2ccc3c(S(=O)(=O)O)cc(S(=O)(=O)O)c4ccc1c2c43`, the outcome was “inactive”.
For `C=C(C)[C@@H]1CCC2=CCC[C@@H](C)[C@]2(C)C1`, the outcome was “inactive”.
With `COC(=O)c1cc(Cl)ccc1[N+](=O)[O-]` the outcome was “inactive”.
For `CC(C)C(=O)C(C)C`, the outcome was “inactive”.
For `CC(=O)OCC(C)OC(C)=O` (stereo unspecified), the outcome was “inactive”.
In the case of `CNC(=S)N(C)C`, the outcome is reported as “inactive”.
In the case of `CCCCC(CC)COC(=O)c1ccccc1` (stereo unspecified), the outcome is reported as “inactive”.
In the case of `CCCCCCCCC(=O)OCC`, the outcome is reported as “inactive”.
In the case of `C=C(C)C(=O)OCCOc1ccccc1`, the outcome is reported as “inactive”.
With `Cc1ccc(C(C)c2ccc(C)c(C)c2)cc1C` the outcome was “inactive”.
For `CC(=O)Nc1nnc(S(N)(=O)=O)s1`, the outcome was “inactive”.
For `OC1CCCCCCCCCCC1`, the outcome was “inactive”.
For `CCC(CC)C(=O)O`, the outcome was “inactive”.
For `CC(C)=CCCC(C)C=O` (stereo unspecified), the outcome was “inactive”.
With `CO[Si](CCC1CCC2OC2C1)(OC)OC` (stereo unspecified) the outcome was “inactive”.
With `CC1=NC(C)OC1C` (stereo unspecified) the outcome was “inactive”.
For `N=c1ccn2c(n1)O[C@H]1[C@H](O)[C@@H](CO)O[C@H]12`, the outcome was “inactive”.
For `CCCCCCCCCCCCCCCC[N+](C)(C)CC`, the AC50 was 9.68 µM (active).
For `CCc1nccnc1C`, the outcome was “inactive”.
With `OCCCS` the outcome was “inactive”.
In the case of `FC(F)(F)C(=NOCC1OCCO1)c1ccc(Cl)cc1`, the outcome is reported as “inactive”.
For `NC(CO)(CO)CO`, the outcome was “inactive”.
For `Cc1cc(C)c(C(=O)O)c(C)c1`, the outcome was “inactive”.
In the case of `O=C1CCCCCCCCCCC(=O)OCCO1`, the outcome is reported as “inactive”.
With `CCOC(=O)c1ccc(N(C)C)cc1` the outcome was “inactive”.
In the case of `C=C1C2CCC(C2)C1(C)C` (stereo unspecified), the outcome is reported as “inactive”.
In the case of `O=Nc1ccc(O)cc1`, the outcome is reported as “inactive”.
With `C(=CC=Nc1ccccc1)C=CNc1ccccc1` the outcome was “inactive”.
With `COCc1c(C(C)C)nc(C(C)C)c(/C=C/[C@@H](O)C[C@@H](O)CC(=O)O)c1-c1ccc(F)cc1` the outcome was “inactive”.
In the case of `SCCc1cnccn1`, the outcome is reported as “inactive”.

System: not listed separately
Experiment: ATG_NFI_CIS: Attagene CIS-FACTORIAL HepG2 Assay for human Nuclear Factor I (NFI) (AID 2282989)
Details: HepG2 cis-regulatory reporter, NFI response element transcription; actives raise or lower the signal
Summary of the method: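 Reporter transcription driven by endogenous transcription factors in HepG2 cells; 24 h treatment. Quantitation by labelled RT-PCR fragments on capillary electrophoresis, gain- or loss-of-signal relative to DMSO.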
In the case of `O=[N+]([O-])c1ccc(CO)cc1`, the outcome is reported as “inactive”.
For `NC(=O)C1CO1` (stereo unspecified), the outcome was “inactive”.
In the case of `CCCCC(CC)COCC1CO1` (stereo unspecified), the outcome is reported as “inactive”.
In the case of `c1cc(C(c2ccc(OCC3CO3)cc2)C(c2ccc(OCC3CO3)cc2)c2ccc(OCC3CO3)cc2)ccc1OCC1CO1` (stereo unspecified), the AC50 is reported as 22 µM (active).
With `CC(=O)C=CC1C(C)=CCC(C)C1(C)C` (stereo unspecified) the outcome was “inactive”.
For `c1ccc2c(c1)ccc1ncccc12`, the outcome was “inactive”.
For `CC1=Nc2ccc3ccccc3c2C1(C)C`, the outcome was “inactive”.
For `O=C1CCCC1`, the outcome was “inactive”.
In the case of `O=S(=O)(O)c1cc(S(=O)(=O)O)c2ccc3c(S(=O)(=O)O)cc(S(=O)(=O)O)c4ccc1c2c43`, the outcome is reported as “inactive”.
In the case of `C=C(C)[C@@H]1CCC2=CCC[C@@H](C)[C@]2(C)C1`, the outcome is reported as “inactive”.
In the case of `COC(=O)c1cc(Cl)ccc1[N+](=O)[O-]`, the outcome is reported as “inactive”.
In the case of `CC(C)C(=O)C(C)C`, the outcome is reported as “inactive”.
In the case of `CC(=O)OCC(C)OC(C)=O` (stereo unspecified), the outcome is reported as “inactive”.
With `CNC(=S)N(C)C` the outcome was “inactive”.
In the case of `CCCCC(CC)COC(=O)c1ccccc1` (stereo unspecified), the outcome is reported as “inactive”.
In the case of `CCCCCCCCC(=O)OCC`, the outcome is reported as “inactive”.
For `CCCCCCCCCCCSCC(=O)O`, the outcome was “inactive”.
In the case of `C=C(C)C(=O)OCCOc1ccccc1`, the outcome is reported as “inactive”.
For `c1cc(N(CC2CO2)CC2CO2)ccc1OCC1CO1` (stereo unspecified), the AC50 was 27 µM (active).
In the case of `Cc1ccc(C(C)c2ccc(C)c(C)c2)cc1C`, the outcome is reported as “inactive”.
For `CC(=O)Nc1nnc(S(N)(=O)=O)s1`, the outcome was “inactive”.
With `OC1CCCCCCCCCCC1` the outcome was “inactive”.
For `CCC(CC)C(=O)O`, the outcome was “inactive”.
With `CC(C)=CCCC(C)C=O` (stereo unspecified) the outcome was “inactive”.
For `CO[Si](CCC1CCC2OC2C1)(OC)OC` (stereo unspecified), the outcome was “inactive”.
For `CC1=NC(C)OC1C` (stereo unspecified), the outcome was “inactive”.
With `N=c1ccn2c(n1)O[C@H]1[C@H](O)[C@@H](CO)O[C@H]12` the outcome was “inactive”.
In the case of `CCCCCCCCCCCCCCCC[N+](C)(C)CC`, the outcome is reported as “inactive”.
With `CCc1nccnc1C` the outcome was “inactive”.
With `OCCCS` the outcome was “inactive”.
For `FC(F)(F)C(=NOCC1OCCO1)c1ccc(Cl)cc1`, the outcome was “inactive”.
For `NC(CO)(CO)CO`, the outcome was “inactive”.
For `Cc1cc(C)c(C(=O)O)c(C)c1`, the outcome was “inactive”.
With `O=C1CCCCCCCCCCC(=O)OCCO1` the outcome was “inactive”.
With `CCOC(=O)c1ccc(N(C)C)cc1` the outcome was “inactive”.
For `C=C1C2CCC(C2)C1(C)C` (stereo unspecified), the outcome was “inactive”.
With `O=Nc1ccc(O)cc1` the outcome was “inactive”.
With `C(=CC=Nc1ccccc1)C=CNc1ccccc1` the outcome was “inactive”.
For `COCc1c(C(C)C)nc(C(C)C)c(/C=C/[C@@H](O)C[C@@H](O)CC(=O)O)c1-c1ccc(F)cc1`, the outcome was “inactive”.
In the case of `SCCc1cnccn1`, the outcome is reported as “inactive”.

Molecular target: Myc proto-oncogene protein (Homo sapiens) (UniProt P01106)
Sequence (P01106 whole entry, looked up): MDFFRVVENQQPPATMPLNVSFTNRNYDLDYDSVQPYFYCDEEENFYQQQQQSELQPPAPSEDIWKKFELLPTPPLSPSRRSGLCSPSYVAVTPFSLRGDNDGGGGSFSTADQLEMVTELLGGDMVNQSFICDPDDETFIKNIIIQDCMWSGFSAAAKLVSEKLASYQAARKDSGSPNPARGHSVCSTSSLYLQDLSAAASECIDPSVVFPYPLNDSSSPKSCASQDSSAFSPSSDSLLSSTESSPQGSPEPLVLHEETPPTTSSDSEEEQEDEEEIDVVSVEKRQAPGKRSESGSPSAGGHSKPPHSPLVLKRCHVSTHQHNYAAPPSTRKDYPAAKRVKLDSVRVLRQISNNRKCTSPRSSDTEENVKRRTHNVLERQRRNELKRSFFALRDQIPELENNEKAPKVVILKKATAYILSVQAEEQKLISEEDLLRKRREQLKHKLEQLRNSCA
Experiment: ATG_Myc_CIS: Attagene CIS-FACTORIAL HepG2 Assay for human Myelocytomatosis (Myc) Proto-Oncogene Transcription Factor (AID 2282990)
Details: HepG2, Attagene cis-reporter transcription factor activity; actives raise or lower the signal
Summary of the method: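 Read-out: fluorescent reporter mRNA fragments resolved by capillary electrophoresis after RT-PCR. Human HepG2 liver cells carried transfected cis-element reporter units and were dosed for 24 h. Gain or loss of signal fitted relative to DMSO baseline.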
For `O=[N+]([O-])c1ccc(CO)cc1`, the outcome was “inactive”.
With `NC(=O)C1CO1` (stereo unspecified) the outcome was “inactive”.
In the case of `CCCCC(CC)COCC1CO1` (stereo unspecified), the outcome is reported as “inactive”.
With `c1cc(C(c2ccc(OCC3CO3)cc2)C(c2ccc(OCC3CO3)cc2)c2ccc(OCC3CO3)cc2)ccc1OCC1CO1` (stereo unspecified) the outcome was “inactive”.
In the case of `CC(=O)C=CC1C(C)=CCC(C)C1(C)C` (stereo unspecified), the outcome is reported as “inactive”.
With `c1ccc2c(c1)ccc1ncccc12` the AC50 was 26.7 µM (active).
For `CC1=Nc2ccc3ccccc3c2C1(C)C`, the outcome was “inactive”.
With `O=C1CCCC1` the outcome was “inactive”.
For `O=S(=O)(O)c1cc(S(=O)(=O)O)c2ccc3c(S(=O)(=O)O)cc(S(=O)(=O)O)c4ccc1c2c43`, the outcome was “inactive”.
In the case of `C=C(C)[C@@H]1CCC2=CCC[C@@H](C)[C@]2(C)C1`, the outcome is reported as “inactive”.
With `COC(=O)c1cc(Cl)ccc1[N+](=O)[O-]` the outcome was “inactive”.
With `CC(C)C(=O)C(C)C` the outcome was “inactive”.
In the case of `CC(=O)OCC(C)OC(C)=O` (stereo unspecified), the outcome is reported as “inactive”.
With `CNC(=S)N(C)C` the outcome was “inactive”.
In the case of `CCCCC(CC)COC(=O)c1ccccc1` (stereo unspecified), the outcome is reported as “inactive”.
With `CCCCCCCCC(=O)OCC` the outcome was “inactive”.
In the case of `CCCCCCCCCCCSCC(=O)O`, the outcome is reported as “inactive”.
With `C=C(C)C(=O)OCCOc1ccccc1` the outcome was “inactive”.
With `c1cc(N(CC2CO2)CC2CO2)ccc1OCC1CO1` (stereo unspecified) the AC50 was 163 µM (active).
In the case of `Cc1ccc(C(C)c2ccc(C)c(C)c2)cc1C`, the outcome is reported as “inactive”.
With `CC(=O)Nc1nnc(S(N)(=O)=O)s1` the outcome was “inactive”.
With `OC1CCCCCCCCCCC1` the outcome was “inactive”.
In the case of `CCC(CC)C(=O)O`, the outcome is reported as “inactive”.
In the case of `CC(C)=CCCC(C)C=O` (stereo unspecified), the outcome is reported as “inactive”.
With `CO[Si](CCC1CCC2OC2C1)(OC)OC` (stereo unspecified) the outcome was “inactive”.
In the case of `CC1=NC(C)OC1C` (stereo unspecified), the outcome is reported as “inactive”.
In the case of `N=c1ccn2c(n1)O[C@H]1[C@H](O)[C@@H](CO)O[C@H]12`, the outcome is reported as “inactive”.
With `CCCCCCCCCCCCCCCC[N+](C)(C)CC` the AC50 was 8.97 µM (active).
For `CCc1nccnc1C`, the outcome was “inactive”.
For `OCCCS`, the outcome was “inactive”.
For `FC(F)(F)C(=NOCC1OCCO1)c1ccc(Cl)cc1`, the outcome was “inactive”.
For `NC(CO)(CO)CO`, the outcome was “inactive”.
In the case of `Cc1cc(C)c(C(=O)O)c(C)c1`, the outcome is reported as “inactive”.
For `O=C1CCCCCCCCCCC(=O)OCCO1`, the outcome was “inactive”.
With `CCOC(=O)c1ccc(N(C)C)cc1` the outcome was “inactive”.
In the case of `C=C1C2CCC(C2)C1(C)C` (stereo unspecified), the outcome is reported as “inactive”.
In the case of `O=Nc1ccc(O)cc1`, the outcome is reported as “inactive”.
In the case of `C(=CC=Nc1ccccc1)C=CNc1ccccc1`, the outcome is reported as “inactive”.
With `COCc1c(C(C)C)nc(C(C)C)c(/C=C/[C@@H](O)C[C@@H](O)CC(=O)O)c1-c1ccc(F)cc1` the outcome was “inactive”.
With `SCCc1cnccn1` the outcome was “inactive”.
